Measured values reported in PubChem BioAssay (NCATS).
Inconclusive results are not listed. Values without a mark were called inactive. Calls follow the shape of the full dose curve.

experiment: Confirmatory qHTS for VERO E6 Cytotoxicity Assay: Counterscreen for SARS-CoV-2 CPE Assay (AID 1508605); settings: cell viability luminescence; series mostly up to 20 µM; activity change, negative = cytotoxic: at the top concentration; also: nearly all actives have a fitted effect of over 60% in size
% is scaled to controls: 0 for no effect and ±100 for the full control effect.

Row | Structure (SMILES) | activity change, negative = cytotoxic [%]
1 | CN1CCCCC1CCN1c2ccccc2Sc2ccc(S(C)=O)cc21 (centres undefined) | -15.3
2 | Clc1ccc2c(c1)CCc1cccnc1C2=C1CCNCC1 | -17.5
3 | CC(=O)c1ccc2c(c1)N(CCCN1CCC(CCO)CC1)c1ccccc1S2 | -18.8
4 | COC(=O)[C@H]1[C@H]2C[C@@H]3c4[nH]c5cc(OC)ccc5c4CCN3C[C@H]2C[C@@H](OC(=O)/C=C/c2ccc(O)c(OC)c2)[C@@H]1OC | -27.4
5 | CN(C)CCCN1c2ccccc2Sc2ccccc21 | -10.4
6 | CO[C@@H]1[C@@H](O[C@@H]2O[C@H](C)[C@@H](O[C@H]3C[C@@](C)(O)[C@@H](O)[C@H](C)O3)[C@H](N(C)C)[C@H]2O)[C@@H](CC=O)C[C@@H](C)[C@@H](O[C@@H]2CC[C@H](N(C)C)[C@@H](C)O2)/C=C/C=C/C[C@@H](C)OC(=O)C[C@H]1OC(C)=O | -7.69
7 | COc1cccc(CCc2ccccc2OCC(CN(C)C)OC(=O)CCC(=O)O)c1 (centres undefined) | -18.5
8 | CCCOC(C(=O)OC1CCN(C)CC1)(c1ccccc1)c1ccccc1 | -7.32
9 | C[C@@H](CN(C)C)CN1c2ccccc2Sc2ccccc21 | -10.1
